“And” between values parts separate entries of the source, which are not always exact repeats. Equal entries are not always repeated. The campaign covered roughly 5,500 compounds. About 2,000 (36%) were called active. Inconclusive results (about 18%) are left out. No stated cut-off is given here; in the data, active means normalized growth mostly below about 0.91 (no sharp cut-off); inconclusive means no clear call, values can overlap the other calls; inactive means mostly above about 0.92. This is one part of the list.
Experiment: chemical genetic growth profiling, strain panel (AID 1159580);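 further: tested at 20 µM; growth read once vehicle control cultures reached saturation at 30 °C; 1 = growth at the plate median or of vehicle wells; lower values mean less growth of the strain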
Details: S. cerevisiae deletion strains, growth OD

Measured: normalized growth

COc1cc(NC(C)CCCN)c2ncccc2c1 (configuration not stated)
active: locus YER155C, strain BEM2 (second series), hits give low values 0.859
inactive: locus YAL013W, strain DEP1, hits give low values 1 | locus YAL021C, strain ccr4, hits give low values 0.972 | locus YAL026C, strain drs2, hits give low values 1.02 | locus YAL030W, strain snc1, hits give low values 0.999 | locus YBL061C, strain skt5, hits give low values 1 | locus YBR009C, strain hhf1, hits give low values 1.07 | locus YBR021W, strain FUR4, hits give low values 0.988 | locus YBR023C, strain chs3, hits give low values 1.02 | locus YBR171W, strain sec66, hits give low values 1.01 | locus YBR229C, strain ROT2, hits give low values 1 | locus YBR231C, strain swc5, hits give low values 0.984 | locus YBR279W, strain paf1, hits give low values 1.01 | locus YCL011C, strain gbp2, hits give low values 1.01 | locus YCL016C, strain dcc1, hits give low values 1.02 | locus YCL029C, strain bik1, hits give low values 1.02 | locus YCL061C, strain MRC1, hits give low values 1 | locus YCL069W, strain vba3, hits give low values 1.01 | locus YCR088W, strain abp1, hits give low values 1 | locus YDL005C, strain med2, hits give low values 1 | locus YDL035C, strain GPR1, hits give low values 1 | locus YDL040C, strain nat1, hits give low values 1 | locus YDL074C, strain BRE1, hits give low values 1.01 | locus YDL101C, strain DUN1, hits give low values 1.02 | locus YDL134C, strain PPH21, hits give low values 1.01 | locus YDL185W, strain tfp1, hits give low values 1.01 | locus YDL192W, strain arf1, hits give low values 1.01 | locus YDR001C, strain nth1, hits give low values 1.01 | locus YDR069C, strain doa4, hits give low values 0.977 | locus YDR101C, strain arx1, hits give low values 1 | locus YDR137W, strain rgp1, hits give low values 1.03 | locus YDR150W, strain NUM1, hits give low values 1.01 | locus YDR159W, strain sac3, hits give low values 0.993 | locus YDR162C, strain NBP2, hits give low values 1.01 | locus YDR195W, strain ref2 0.99 | locus YDR297W, strain sur2, hits give low values 1 | locus YDR318W, strain mcm21, hits give low values 1 | locus YDR334W, strain swr1, hits give low values 1.01 | locus YDR335W, strain msn5, hits give low values 1 | locus YDR388W, hits give low values 1.02 | locus YDR392W, strain spt3, hits give low values 0.875 | locus YDR502C, strain sam2, hits give low values 1 | locus YEL003W, strain gim4, hits give low values 1.01 | locus YEL037C, strain rad23, hits give low values 1.02 | locus YEL061C, strain CIN8 (second series), hits give low values 1 | locus YEL061C, strain CIN8, hits give low values 1 | locus YER015W, strain faa2, hits give low values 0.989 | locus YER016W, strain bim1, hits give low values 0.995 | locus YER110C, hits give low values 1.01 | locus YER111C, strain swi4, hits give low values 1.01 | locus YER155C, strain BEM2, hits give low values 0.999 | locus YER167W, strain BCK2, hits give low values 1.01 | locus YFR010W, strain ubp6, hits give low values 1.01 | locus YGL078C, strain dbp3, hits give low values 1.01 | locus YGL086W, strain mad1, hits give low values 0.981 | locus YGL167C, strain pmr1, hits give low values 1.01 | locus YGL173C, strain kem1, hits give low values 1.02 | locus YGL227W, strain vid30, hits give low values 0.999 | locus YGL240W, strain doc1, hits give low values 0.985 | locus YGL248W, strain PDE1, hits give low values 1.01 | locus YGL253W, strain hxk2, hits give low values 1.03 | locus YGR078C, strain PAC10, hits give low values 1.02 | locus YGR135W, strain pre9, hits give low values 0.991 | locus YGR229C, strain SMI1, hits give low values 1.01 | locus YGR252W, strain gcn5, hits give low values 0.961 | locus YHR013C, strain ard1, hits give low values 1 | locus YHR027C, strain rpn1, hits give low values 1.03 | locus YHR030C, strain SLT2, hits give low values 1.01 and 1.05 | locus YHR079C, strain IRE1 (second series), hits give low values 1.01 | locus YHR079C, strain IRE1, hits give low values 1.05 | locus YHR094C, strain hxt1, hits give low values 1.01 | locus YHR129C, strain ARP1, hits give low values 1 | locus YHR142W, strain chs7, hits give low values 1.05 | locus YHR200W, strain rpn10, hits give low values 1 | locus YIL066C, strain RNR3, hits give low values 1.01 | locus YIL073C, strain SPO22, hits give low values 1.1 | locus YIL125W, strain kgd1, hits give low values 1.01 | locus YIR030C, strain dcg1, hits give low values 1.01 | locus YJL092W, strain hpr5, hits give low values 0.995 | locus YJL095W, strain BCK1 (second series), hits give low values 1.02 | locus YJL095W, strain BCK1, hits give low values 1 and 1.03 | locus YJL115W, strain asf1, hits give low values 1.01 | locus YJL129C, strain trk1, hits give low values 1.04 | locus YJL134W, strain LCB3, hits give low values 1 | locus YJL154C, strain vps35, hits give low values 1 | locus YJL164C, strain tpk1, hits give low values 1.04 | locus YJL166W, strain qcr8, hits give low values 0.964 | locus YJL168C, strain set2, hits give low values 1.01 | locus YJL187C, strain SWE1 (second series), hits give low values 1.02 | locus YJL187C, strain SWE1, hits give low values 0.998 | locus YJR043C, strain POL32, hits give low values 0.995 | locus YJR066W, strain TOR1, hits give low values 0.977

— PubChem BioAssay AID1159580 (chemical genetic matrix, 2015)
